# Test results reported in PubChem BioAssay AID1259370 (Center for Chemical Genomics, University of Michigan, 2018).
# Among all 94,000 compounds or so, about 680 (0.72%) were called active. What follows is part of a selection rich in actives, with near analogues and random picks from the rest. Values without a mark were called inactive. Rule as the data show it: active = z-score above about 3.2; inactive = the rest.
# Target: M-phase inducer phosphatase 2 (Homo sapiens) + Cyclin-dependent kinase 2 (Homo sapiens) + Cyclin-A2 (Homo sapiens) (UniProt P30305+P24941+P20248)
# Assay: primary biochemical HTRF screen for blockers of M-phase inducer phosphatase 2 binding to CDK2/cyclin A (AID 1259370)
# Details: HTRF CDC25B-CDK2/CyclinA binding, anti-His/anti-Flag; hits give high values
row,SMILES,z-score
1,O=C1CCCN1CCCn1c(=O)[nH]c2ccccc2c1=O,-0.94
2,Cn1c(=O)n(C)c2cc(CNC3CCCCC3)ccc21,-1.66
3,CCCCN(Cc1ccco1)C(=O)Cn1ncc2c1-c1cc(C)ccc1OC2,-2.75
4,O=C(O)c1ccc2nc(-c3ccccc3)[nH]c2c1,-1.66
5,COc1ccc(C2=NS(=O)(=O)N(C)C(C(=O)N3CCN(C(=O)c4ccco4)CC3)=C2)cc1,-0.02
6,COc1ccc(S(=O)(=O)NC(C)c2nc(-c3ccc(C)cc3)no2)cc1 (stereo unspecified),-1.34
7,COc1ccc(N2C(=O)CSC2c2cc(Br)ccc2OC)cc1 (stereo unspecified),-0.41
8,O=C(O)c1cccc(N2C(=O)c3ccc4c5c(ccc(c35)C2=O)CC4)c1,8.86 (active)
9,Cc1ccc(-c2nnc(C3CCN(S(=O)(=O)c4c(C)cc(C)cc4C)CC3)o2)cc1,0.05
10,CCc1cc2c(cc3c(=O)n(CC(=O)NCCCOC)nc(CC)n32)s1,-1.5
11,CNC(=O)c1c(NC(=O)c2cc(=O)c3ccccc3o2)sc2c1CCCC2,-0.57
12,COc1ccc(-c2csc(-c3cc4c([nH]c3=O)CC(c3ccco3)CC4=O)n2)cc1F (stereo unspecified),12.9 (active)
13,CCOC(=O)N1CCN(c2c(NCCN3CCN(c4cccc(Cl)c4)CC3)c(=O)c2=O)CC1,-2.84
14,CC(C)S(=O)(=O)c1cscc1N/C=C(/C#N)C(=O)c1cccs1,8.41 (active)
15,Cc1nc2cc(NCc3ccccn3)ccc2n1C,14.6 (active)
16,O=C(/C=C/c1ccc(Cl)cc1)Nc1ccc(-c2nc3ccccc3o2)c(O)c1,-2.66
17,CCOC(=O)c1sc(NC(=O)c2cc3ccccc3o2)c(C(=O)OCC)c1C,-1.55
18,COCCCn1c(SC2CCOC2=O)nc2c(sc3ccccc32)c1=O (stereo unspecified),-3.05
19,COc1cccc(CNCc2ccc3c(c2)OCO3)c1,2.98
20,COC(=O)c1sc(=S)n(-c2ccc(Cl)cc2)c1C,-0.46
21,COC(=O)c1ccc2snnc2c1,-0.98

row,SMILES,z-score
1,CC(C)Cc1c(O)nc(SCC(=O)NCc2ccco2)[nH]c1=O,0.23
2,O=C(CSCc1cnn(-c2ccccc2)c1-n1cccc1)Nc1ccc2c(c1)OCCO2,-1.15
3,CCN(CC)c1nc2c(s1)C(=O)NCC(C)(C)C2,-0.63
4,CCCCn1c2ccccc2c2nc3ccccc3nc21,19.8 (active)
5,COc1ccc(COC(=O)C2=C(C)NC3=C(C(=O)CCC3)C2c2ccc(Br)cc2)cc1 (stereo unspecified),-0.5
6,CC12CC3(C)CC(C)(C1)CC(C(=O)NC(C)(C)CO)(C2)C3,-1.12
7,COC(=O)c1ccc([C@@H]2Nc3ccc(F)cc3[C@@H]3C=CC[C@@H]32)cc1,-0.78
8,Cc1cc(C)c2c(n1)nn1c(C)c(CCC(=O)NCCCN3CCCC3=O)c(C)nc21,-0.15
9,Cc1nc2ncnn2c(Sc2ccc(N)cc2)c1C,3.58
10,O=c1c(S(=O)(=O)c2ccc(Cl)cc2)c[nH]c2ccc(F)cc12,0.19
11,Cc1ccc2oc(-c3ccc(C)c(N)c3)nc2c1,-1.15
12,COc1ccc(C(=O)Oc2ccc3c(C)cc(=O)oc3c2C(C)=O)cc1OC,4.76
13,O=C(COc1ccc(Cl)cc1)Oc1ccc2ccccc2c1,-1.03
14,COc1ccc(OCC(O)CN2CCC(C)CC2)cc1 (stereo unspecified),1.91
15,Cc1cc(=O)nc2c3ccccc3n(CC(=O)NC3CCC(C)CC3)n12 (stereo unspecified),-1.08
16,CCOc1ccc(N2CSC3=C(C#N)C(c4ccc(SC)cc4)CC(=O)N3C2)cc1 (stereo unspecified),6.74 (active)
17,Cc1ccc(CC2CC(=O)N(c3nc(C)cc(C)n3)C2=O)cc1 (stereo unspecified),-0.93
18,CCOC(=O)c1cn(-c2cccc(F)c2)nn1,-1.61
19,O=C(/C=C/c1cccc([N+](=O)[O-])c1)Nc1ccc(O)c(-c2nc3ccccc3o2)c1,-3.5
20,CCCc1c(C)nc2ncnn2c1Nc1ccc(CC)cc1,-2.22
21,Cc1ccc(CNc2n[nH]c(-c3ccco3)n2)cc1,-1.84

row,SMILES,z-score
1,CCN1CCCC1CNC(=O)c1sc2nc(C)cc(C)c2c1-n1cccc1 (stereo unspecified),-0.15
2,CN1CSC2=C(C#N)C(c3ccc(Br)cc3)CC(=O)N2C1 (stereo unspecified),1.4
3,CC(C)NC(=O)Nc1ccc2snnc2c1,5.16 (active)
4,Cc1cc2c(c(=O)n1CC1CCCO1)C(c1cccc(Br)c1)C(C#N)=C(N)O2 (stereo unspecified),-0.22
5,CSc1nc(N/C=C(\C#N)C(=O)c2cccs2)n2nc(C)cc2n1,-0.94
6,Cn1c(C(=O)N2CCC(C(=O)N3CCN(c4ccccc4)CC3)CC2)cc2sccc21,-0.7
7,Cc1cc(C)n(CCc2nc3c4ccccc4nc(SCC(=O)NCc4ccco4)n3n2)n1,-1.06
8,CCOC(=O)N1CCN(CC(O)COc2ccc(OC(F)(F)F)cc2)CC1 (stereo unspecified),11.1 (active)
9,COc1ccc(C2CC(=O)N3CN(c4ccccc4OC)CSC3=C2C#N)c(OC)c1 (stereo unspecified),8.02 (active)
10,CCn1c(COC)nc2ccccc21,-0.64
11,Cc1ccc(NC(=O)CSc2nc(N)c3c4c(sc3n2)COC(C(C)C)C4)cc1 (stereo unspecified),-24.7
12,C=CCOc1ccc(C2C3=C(CCCC3=O)NC3=C2C(=O)CCC3)cc1,15.9 (active)
13,Clc1ccc(N2CCCC2)nn1,0.42
14,CCOC(=O)c1c(CN(CC)CC)n(C)c2cc(Br)c(OC)cc12,-0.02
15,COc1ccc(C2CC(=O)c3cc(-c4nc(-c5ccc(F)cc5)cs4)c(=O)[nH]c3C2)cc1 (stereo unspecified),-1.13
16,COCCOC(=O)C1=C(C)Nc2nc3ccccc3n2C1c1cccc(F)c1 (stereo unspecified),-1.51
17,N#CC1=C2SCN(c3ccc(F)cc3)CN2C(=O)CC1c1ccc(Br)cc1 (stereo unspecified),2.31
18,CC(=O)Oc1cc2c(C(=O)N3CCN(c4ccccc4)CC3)c(C)oc2c2ccccc12,10.8 (active)
19,Cc1nc(-n2cnc3ccccc32)c2c3c(sc2n1)CCC3,-2.24
